# VACV Venus inh – qHTS for Stage-Specific Inhibitors of Vaccinia Orthopoxvirus: Venus Reporter Primary qHTS; Vaccinia virus Venus reporter expression, fluorescence; Potency, µM (series often up to 36.5 µM), without a hit: at the top dose activity change, negative = inhibition, actives largely listed as inhibitors; 330,000 compounds, 0.46% hits; calls by dose curve; tested in A549 cells; note: % is set by controls: 0 for no effect and ±100 for the full control effect; nearly all actives have a fitted effect of over 30% in size
# VACV mCherry inh – qHTS for Stage-Specific Inhibitors of Vaccinia Orthopoxvirus: mCherry Reporter Primary qHTS; Potency, µM (doses to about 36.5 µM), for inactives: at the highest dose activity change, negative = inhibition, usual class: inhibitors; 310,000 compounds, 0.63% hits; AID 720579, 2013; Vaccinia virus mCherry reporter infection, fluorescence; calls by dose curve; tested in A549 cells; note: % is set by controls: 0 for no effect and ±100 for the full control effect; nearly all actives have a fitted effect of over 35% in size
# NS1 function inh – qHTS Assay for Inhibitors of Influenza NS1 Protein Function; Potency, µM (doses to about 46.1 µM), for the others: top-dose activity, positive = more growth; 270,000 compounds, 0.4% hits; calls by dose curve; note: actives are rising curves; nearly all actives have a fitted effect of over 50% in size
#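 Compounds were scored for reversing the slow growth caused by influenza A NS1 in S. cerevisiae, measured by optical density at 600 nm. Assay medium contained 2% galactose at pH 6.0; NS1-free yeast of the same strain were the positive control.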
# Pf growth 48h – Primary qHTS for delayed death inhibitors of the malarial parasite plastid, 48 hour incubation; P. falciparum luciferase growth in erythrocytes, 48 h; AID 504832, 2011; Potency, µM (top dose mostly 28.7 µM), without a hit: top-dose activity change, negative = inhibition, most hits filed as inhibitors; 310,000 compounds, 5.9% hits; note: % is set by controls: 0 for no effect and ±100 for the full control effect
#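 In quantitative HTS format, infected erythrocytes bearing luciferase-reporter parasites were treated for a single generation at 37 C. Luminescence after adding detection reagent served as the growth measure.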
# HCV inh – qHTS Assay for Inhibitors of Hepatitis C Virus (HCV); Huh7.5.1 HCVcc-Cre infection, luciferase reporter, 44 h; Potency, µM (highest dose often 41.8 µM), for inactives: at the highest dose activity change, negative = inhibition, most hits filed as inhibitors; 340,000 compounds, 3.4% hits; note: % is set by controls: 0 for no effect and ±100 for the full control effect
#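 Seed cells (1,000/well) for 4 h; treat with compound and infect with HCVcc-Cre, moi about 0.5. Incubate 44 h, then detect luciferase activity.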
# Pf growth 96h – Primary qHTS for delayed death inhibitors of the malarial parasite plastid, 96 hour incubation. Potency, µM (series often up to 28.7 µM), without a hit: top-dose activity change, negative = inhibition, actives largely listed as inhibitors. P. falciparum luciferase reporter growth, 96 h. 320,000 compounds, 6.9% hits; note: % is set by controls: 0 for no effect and ±100 for the full control effect
#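 Plates of compound plus infected erythrocytes (2% hematocrit, 0.05% parasitemia final) incubate 96 hours, 37 C, 5% CO2. Detection reagent added; reduced luminescence from the parasites' luciferase reporter flags inhibition.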
# Starred values were filed as active, the others as inactive; i = inactive; ? = inconclusive; . = not tested or not shown; [ ] = remark or other dose. Shown are actives, neighbours in structure and some others; about 11% of the full set was active somewhere. Unless noted, calls come from the whole dose curve; as a rule, active = well fitted inhibition curve with a large enough effect; inconclusive = small, poorly fitted or top-dose-only effect, or another doubt; inactive = no such curve, though single readings can be large or run the other way. Potency is the fitted concentration of half-maximal effect.
SMILES,VACV Venus inh,VACV mCherry inh,NS1 function inh,Pf growth 48h,HCV inh,Pf growth 96h
Cc1ccc2cccc(OCC(=O)c3cc(C)n(Cc4ccco4)c3C)c2n1,.,.,.,13.1µM*,.,?
COc1cc(OC)cc(C2=Cc3ccc(OC)cc3C(CC(C)=O)N2c2ccc(C#CC3(N)CCCCC3)cc2)c1 (configuration not stated),-21.6%,-27.0%,.,.,.,.
CCCn1cc2c(c1-c1cccc(C)c1)c(=O)n(C)c(=O)n2C,-3.9%,.,-32.1%,5.2%,?,.
Cc1cccc(C(=O)Nc2c(C(=O)N3CCN(C)CC3)cnn2-c2ccccc2)c1,0.9%,1.3%,.,.,4.1%,.
CCOc1ccc(-c2csc(NC(=O)CSC3=NC(=O)CN3C(C)=O)n2)c2ccccc12,-17.0%,-21.1%,?,?,-7.7%,10.4µM*
CCSc1nc2c(c(=O)n(C)c(=O)n2C)n1Cc1ccc(Cl)cc1,-3.7%,-8.7%,-4.0%,.,?,.
O=C(CC1NCCC[C@H]1O)Cn1cnc2cc(Br)c(Cl)cc2c1=O (some centres not stated),.,.,.,0.601µM*,.,?
CCc1cccc(Nc2cc(C)nc3nc(C)nn23)c1,.,.,-12.0%,5.22µM*,12.2%,8.28µM*
CC(=O)c1cccc(NC(=O)CN2C(=O)CCc3cc(S(=O)(=O)N4CCCCC4)ccc32)c1,-0.8%,-4.5%,.,.,.,.
N#Cc1cccc(S(=O)(=O)Nc2c(NC3CCCCC3)c3ccccc3oc2=O)c1,.,.,7.0%,20.5%,-8.1%,?
O=C(Nc1ccc(-c2nc3ccc(NC(=O)c4cccs4)cc3[nH]2)cc1)c1cccs1,-20.5%,10.0%,1.7%,2.62µM*,?,.
CCc1nnc(NC(=O)CSc2nnc(C)c(=O)n2N)s1,.,.,-5.3%,-7.3%,13.8%,17.0%
O=C(CSc1nc2ccccc2n1Cc1ccccc1)N/N=C/c1ccccc1C(=O)O,3.0%,?,8.5%,?,10.4%,-13.1%
CCN1/C(=C2/SC(=S)N(C)C2=O)C=Cc2cc(C)ccc21,-5.5%,i,.,.,13.0%,.
Cn1nnc(NC(=S)NC(=O)c2cc(Cl)ccc2Cl)n1,.,.,-73.2%,8.28µM*,21.1%,4.15µM*
O=C(Nc1ccc(Cl)c([N+](=O)[O-])c1)c1ccc(NCCCN2CCOCC2)c([N+](=O)[O-])c1,.,.,9.4%,14.7µM*,2.24µM*,?
CCOC(=O)Oc1c(OC)cc(C(=O)O[C@@H]2C[C@@H]3CN4CCc5c([nH]c6cc(OC)ccc56)[C@H]4C[C@@H]3[C@H](C(=O)OC)[C@H]2OC)cc1OC,?,?,.,2.62µM*,5.62µM*,2.94µM*
O=C(Nc1ccc2oc(-c3cccnc3)nc2c1)c1ccc(Br)o1,-15.7%,.,10.8%,.,-1.4%,?
COc1ccc(C2CCCN2C(=S)Nc2ccc(C)cc2C)cc1OC (configuration not stated),-11.8%,i,.,-24.5%,-23.8%,39.3%
CCOC(=O)c1sc2c(c1C)C(c1cccs1)C1=C(CCCC1=O)N2 (configuration not stated),?,.,-12.2%,?,?,11.7µM*
CC1CCc2c(sc(NC(=O)Cn3nc(C(=O)O)c4ccccc4c3=O)c2C#N)C1 (configuration not stated),.,.,1.4%,0.0%,-6.3%,-12.9%
Cc1ccc(N(NC(=O)C(O)(c2ccccc2)c2ccccc2)C(=O)CCl)cc1,?,?,-6.6%,5.22µM*,3.16µM*,?
CC/C=C/C(=O)N1CC2(CC(c3cccc(NC(=O)CCCCC)c3)=NO2)C[C@H]1C(N)=O (some centres not stated),0.2%,i,0.4%,?,-4.0%,?
CC(=O)Nc1sc(C)c(C)c1C(=O)OCC(=O)Nc1cc(S(C)(=O)=O)ccc1Cl,2.4%,-2.5%,2.5%,?,-25.4%,-11.6%
CN(C)CCCN(C(=O)c1ccc(S(=O)(=O)N(C)C2CCCCC2)cc1)c1nc2ccc(Br)cc2s1,-15.5%,-3.0%,-2.1%,13.1µM*,?,?
SMILES,VACV Venus inh,VACV mCherry inh,NS1 function inh,Pf growth 48h,HCV inh,Pf growth 96h
CCN(Cc1ccccc1)C(=O)c1cc2cc(OC)c(OC)cc2[nH]1,-7.7%,-12.4%,-1.3%,.,-16.5%,?
O=S(=O)(c1ccc(C(F)(F)F)cc1)N1CCN(c2nc(-c3ccccc3)nc3ccccc23)CC1,-10.8%,-13.9%,.,.,.,.
COc1ccc(C2=NN(C(=O)c3ccncc3)C(c3ccccc3O)C2)cc1 (configuration not stated),-10.8%,-5.8%,-14.6%,?,0.7%,?
CCCN1C/C(=C/c2cccc([N+](=O)[O-])c2)C(=O)/C(=C/c2cccc([N+](=O)[O-])c2)C1,-14.3%,-4.0%,10.8%,14.7µM*,?,?
COc1ccc2nc(SCC(=O)N3CCN(c4ccc(F)cc4)CC3)c(C#N)cc2c1,-19.3%,-25.4%,26.6%,?,-28.8%,14.7µM*
Cc1ccc(N/N=C2\CC(=O)c3ccccc32)cc1Cl,.,.,-5.3%,4.65µM*,.,2.94µM*
O=C(Cc1cccs1)NCCN1CCOCC1,-6.6%,-15.7%,17.6%,-8.1%,31.3%,4.15µM*
COc1ccc(-c2nc(C#N)c(NCc3ccc(F)cc3)o2)cc1OC,12.6µM*,.,-16.9%,?,3.55µM*,.
Nc1nnnn1/N=C/c1ccccc1OCc1ccccc1,-15.8%,-0.8%,15.9%,4.8%,?,?
CCN1C(=NCCc2cccs2)N[C@@H](CCc2ccccc2)[C@H](C(=O)NCCc2cccs2)[C@H]1C,.,.,8.5%,1.47µM*,.,7.4%
CC(C)Cn1c(N)c(C(=O)COC(=O)/C=C/c2cccs2)c(=O)n(C)c1=O,-14.2%,i,3.0%,?,3.98µM*,?
O=C(NCC1CCN(Cc2ccc(Cl)cc2)CC1)C1CCCN(c2ncnc3c2nc2n3CCCCC2)C1 (configuration not stated),.,.,-1.4%,11.7µM*,?,2.7%
Cc1ccc(O)c(CNc2cnc3ccccc3c2)c1,-23.7%,12.6µM*,-58.6%,?,?,0.0%
CC1CC1C(=O)Nc1ccc(-c2ccccc2)cc1 (configuration not stated),?,-11.7%,-7.2%,-12.1%,?,13.1µM*
O=C(CN1CCN(S(=O)(=O)/C=C/c2ccccc2)CC1)Nc1ccccc1N1CCOCC1,-10.6%,-14.2%,-7.5%,?,-29.0%,3.7µM*
O=C(Nc1cccc(Cl)c1Cl)c1cc2nc(-c3ccc(Cl)cc3)cc(C(F)(F)F)n2n1,3.0%,4.8%,.,.,.,.
CCOC(=O)Nc1ccc2c(c1)N(C(=O)OC)c1ccccc1CC2,.,.,-70.9%,5.4%,-5.1%,-8.3%
